Consider 33 compounds from ChEMBL document CHEMBL1961873, “Compounds: GSK PKIS; Assays: Nanosyn kinase panel” (2012).
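Note: reported value is the mean percent inhibition of NEK9.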

The target of this assay is T1, Serine/threonine-protein kinase Nek9 (Homo sapiens) (UniProt Q8TD19).
T1 sequence (whole entry): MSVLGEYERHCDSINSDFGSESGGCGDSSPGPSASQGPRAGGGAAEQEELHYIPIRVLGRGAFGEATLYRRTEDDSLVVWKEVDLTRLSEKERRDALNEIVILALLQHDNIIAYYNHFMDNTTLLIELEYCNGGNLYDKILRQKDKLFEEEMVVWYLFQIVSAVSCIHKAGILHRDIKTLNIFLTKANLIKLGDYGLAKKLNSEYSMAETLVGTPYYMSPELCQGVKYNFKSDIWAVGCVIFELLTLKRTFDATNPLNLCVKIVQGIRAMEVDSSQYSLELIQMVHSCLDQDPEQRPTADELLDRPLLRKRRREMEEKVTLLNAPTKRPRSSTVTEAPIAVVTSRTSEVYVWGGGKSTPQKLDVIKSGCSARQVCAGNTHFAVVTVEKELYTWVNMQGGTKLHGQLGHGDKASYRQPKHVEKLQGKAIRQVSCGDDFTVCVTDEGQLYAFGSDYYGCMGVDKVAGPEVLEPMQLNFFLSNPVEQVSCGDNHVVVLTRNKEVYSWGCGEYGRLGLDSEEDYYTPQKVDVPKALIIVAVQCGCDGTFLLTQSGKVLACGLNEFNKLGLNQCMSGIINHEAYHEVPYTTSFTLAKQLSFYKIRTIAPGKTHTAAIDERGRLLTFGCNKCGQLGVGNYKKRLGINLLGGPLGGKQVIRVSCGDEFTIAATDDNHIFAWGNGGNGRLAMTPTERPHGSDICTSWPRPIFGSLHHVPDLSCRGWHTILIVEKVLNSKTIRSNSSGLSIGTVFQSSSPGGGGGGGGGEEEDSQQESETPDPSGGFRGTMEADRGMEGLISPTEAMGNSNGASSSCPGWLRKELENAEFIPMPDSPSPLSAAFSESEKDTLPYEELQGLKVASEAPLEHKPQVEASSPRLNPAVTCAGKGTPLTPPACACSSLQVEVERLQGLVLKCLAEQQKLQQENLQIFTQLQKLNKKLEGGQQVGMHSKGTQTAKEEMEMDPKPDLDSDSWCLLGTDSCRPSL
The settings on record: at 0.1 µM.
Take `CN1CCN(CCCNc2nc3ccc(Oc4ccc(NC(=O)Nc5cc(C(F)(F)F)ccc5F)cc4)cc3[nH]2)CC1`: the inhibition is 2.54%.
Under `NS(=O)(=O)c1ccc(N/N=C2\C(=O)Nc3ccc(-c4cnco4)cc32)cc1` stands 2.34%; under `O=C1Nc2ccccc2/C1=C/Nc1ccc(-n2cncn2)cc1`, 5.79%.
On to `Cc1nnc(-c2ccc(C)c(-c3ccc(C(=O)NCc4ccc(Cl)cc4)cc3)c2)o1`, for which the inhibition came to 6.68%.
For the compound `CN(C)CCCNc1nccc(-c2c(-c3ccc(F)cc3)nn3cc(C(F)(F)F)ccc23)n1`, the inhibition was 5.9%.
For the compound `COc1ccc2ncn(-c3cc(O[C@H](C)c4ccccc4Cl)c(C(N)=O)s3)c2c1`, the inhibition is 31.8%.
`CCS(=O)(=O)c1ccc(OC)c(Nc2ncc(-c3cccc(-c4ccccc4F)c3)o2)c1`: the inhibition was -0.87%.
For the compound `O=C(Nc1n[nH]c2cc(-c3ccccc3)ccc12)C1CC1`, the inhibition was 4.27%.
As for `COc1ccc(-c2ccc3c(NC(=O)C4CC4)n[nH]c3n2)cc1`, the inhibition was 4%.
On to `COc1cc(Nc2ncc3c(C)nc(-c4cccc(C(F)(F)F)c4)n3n2)cc(OC)c1OC`, for which the inhibition amounted to 54.9%.
For `Cc1ccc(NC(=O)c2ccoc2)cc1-c1ccc(C(=O)NCC2CC2)cc1`, the inhibition was 5.95%.
Next, `Fc1ccc(-c2nc3n(c2-c2ccncc2)CCS3)cc1`: 2.21%; `NS(=O)(=O)c1ccc(N/N=C2\C(=O)Nc3ccc(C(=O)NCCCn4ccnc4)cc32)cc1`: 9.43%; `CCN(CC)Cc1ccc(Nc2nccc(-c3cnn4ncccc34)n2)cc1`: 6.44%.
Under `NC(=O)c1cc(-c2ccc(F)cc2)cc(-c2ccncc2)c1N` stands 7.94%; under `Nc1nccc(-c2c(-c3ccc(F)cc3)ncn2C2CCC(O)CC2)n1` (stereo not drawn), 2.41%.
Next, `CCc1ccc(Oc2nccc(-c3c(-c4ccc(F)cc4)ncn3C3CCNCC3)n2)cc1`: -0.95%; `C#Cc1cccc(Nc2ncnc3ccc(OCCCCNCCS(C)(=O)=O)cc23)c1`: 8.12%.
On to `NC(=O)c1ccc(Oc2nccc(-c3c(-c4ccc(F)cc4)ncn3C3CCNCC3)n2)cc1`, for which the inhibition was 6.05%.
For the compound `COC(=O)Nc1nc2ccc(Sc3ccc(NC(=O)Nc4cc(C(F)(F)F)ccc4F)cc3)cc2[nH]1`, the inhibition was -1.77%.
For the compound `CCC(=O)Nc1ccc(C)c(-c2ccc(C(=O)NCC3CC3)cc2)c1`, the inhibition amounted to 8.46%.
Take `COc1cccc(-n2cnc3c(N/N=C/c4ccncc4)ncnc32)c1`: the inhibition came to 0.98%.
In the case of `Cc1ccc(C(=O)NC2CCC2)cc1-c1ccc(C(=O)NCC2CC2)cc1`, the inhibition amounted to 4.75%.
Turning to `O=C1NC(=O)C(c2cccc(Cl)c2)=C1Nc1ccc(Cl)c(C(=O)O)c1`, the inhibition was -5.63%.
For the compound `C[C@@H](Oc1cc(-n2cnc3ccc(OC4CCN(C)CC4)cc32)sc1C(N)=O)c1ccccc1Cl`, the inhibition turned out to be 62%.
As to `CS(=O)(=O)CCNCc1ccc(-c2ccc3ncnc(Nc4ccc(OCc5ccccc5)c(Br)c4)c3c2)o1`, the inhibition was 6.05%.
On to `COc1cc(N2CCN(C(C)C)CC2)ccc1Nc1nc(Nc2ccc(F)cc2C(=O)NC[C@@H](O)CO)c2cc[nH]c2n1`, for which the inhibition turned out to be 2.99%.
Consider `Clc1ccc(CNc2nccc(-c3cnn4ncccc34)n2)cc1`, for which the inhibition was -0.09%.
As to `COc1cc(Nc2ncc(-c3ccccc3)o2)cc(OC)c1OC`, the inhibition is 5.06%.
On to `O=C(Nc1n[nH]c2nc(-c3ccc(O)cc3)c(Br)cc12)C1CC1`, for which the inhibition turned out to be 13.9%.
Next, `Fc1ccc(-c2ncn(C3CCNCC3)c2-c2ccnc(Oc3ccc4c(c3)OCO4)n2)cc1`: 7.85%.
For the compound `NC(=O)c1cc(-c2ccncc2)cc(-c2ccccc2)c1N`, the inhibition amounted to 9.48%.
Regarding `Fc1ccc(-c2ncn(C3CCNCC3)c2-c2ccnc(Oc3ccc(Oc4ccccc4)cc3)n2)cc1`, the inhibition was found to be 4.61%.

As a reminder, the inhibition is the drop in the measured response relative to a control, in per cent.
